The nature of assay [1]: Nuclear factor erythroid 2-related factor 2/antioxidant responsive element (Nrf2/ARE) small molecule agonists: qHTS cell viability counter screen in human keratinocytes (AID 1919968; active = well fitted curve in the direction sought with a large enough effect in the repeat runs; an effect the other way counts as inactive or inconclusive; note: nearly all actives have a fitted effect of over 55% in size; note: potency is the fitted concentration of half-maximal effect). The gist of the method:
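Cells of the KeratinoSens line were plated at 1,500 per well and left for 5 h before compound transfer from DMSO stocks. After a 23 h incubation (37 C, 5% CO2), CellTiter-Fluor was added. Signal was taken as fluorescence intensity 1 h later.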

Assay [2] in a line: Nuclear factor erythroid 2-related factor 2/antioxidant responsive element (Nrf2/ARE) small molecule agonists: luciferase reporter gene qHTS assay in human keratinocytes (AID 1919969). Note: nearly all actives have a fitted effect of over 35% in size. Note: potency is the fitted concentration of half-maximal effect.
For assay [3], the target named is Gonadotropin-releasing hormone receptor (Homo sapiens) (UniProt P30968). In words: Human gonadotropin-releasing hormone receptor (GnRHR) small molecule agonists, calcium flux assay in GnRHR-HEK293 cells (AID 1920063). Note: nearly all actives have a fitted effect of over 35% in size. In outline: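 Compounds dissolved in DMSO are pin-transferred onto dye-loaded GnRHR-HEK293 cells, which were seeded 18 h before at 37 C/5% CO2. Calcium signal is read as fluorescence intensity at 1 s intervals for 3 min.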
Sequence of Gonadotropin-releasing hormone receptor (Homo sapiens) (P30968 whole entry, looked up): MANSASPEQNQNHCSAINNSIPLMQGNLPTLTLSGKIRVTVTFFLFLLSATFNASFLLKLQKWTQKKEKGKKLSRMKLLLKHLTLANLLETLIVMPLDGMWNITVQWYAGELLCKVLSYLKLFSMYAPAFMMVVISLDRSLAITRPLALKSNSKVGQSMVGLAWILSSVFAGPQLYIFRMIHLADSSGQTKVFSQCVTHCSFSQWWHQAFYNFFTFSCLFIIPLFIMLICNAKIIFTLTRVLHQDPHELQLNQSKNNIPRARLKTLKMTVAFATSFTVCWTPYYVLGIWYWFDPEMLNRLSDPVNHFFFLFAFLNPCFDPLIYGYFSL

Assay [4] deals with KiSS-1 receptor (Homo sapiens) (UniProt Q969F8). Kind of assay: Human kisspeptin (KISS1R) small molecule agonists, calcium flux assay in KISS1R-HEK293 cells (AID 1920064; active = well fitted curve in the direction sought with a large enough effect in the repeat runs; an effect the other way counts as inactive or inconclusive). The gist of the method: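 Cell line: HEK293, stable human KISS1R. Dye loading 1 h at 37 C after 18 h culture. Read: kinetic fluorescence, 480/540 nm, 3 min at 1 s intervals.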
Sequence of KiSS-1 receptor (Homo sapiens) (Q969F8 whole entry, looked up): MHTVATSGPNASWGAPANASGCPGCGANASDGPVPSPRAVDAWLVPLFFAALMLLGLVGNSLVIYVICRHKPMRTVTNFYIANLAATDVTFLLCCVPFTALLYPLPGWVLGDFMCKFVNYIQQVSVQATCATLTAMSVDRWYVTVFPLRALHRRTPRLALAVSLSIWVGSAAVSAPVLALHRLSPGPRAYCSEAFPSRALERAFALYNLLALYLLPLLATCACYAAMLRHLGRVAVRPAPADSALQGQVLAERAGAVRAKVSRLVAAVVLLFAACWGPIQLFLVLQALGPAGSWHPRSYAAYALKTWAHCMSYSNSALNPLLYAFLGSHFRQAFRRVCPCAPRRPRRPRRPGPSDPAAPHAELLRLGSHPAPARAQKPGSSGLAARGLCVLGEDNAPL
A short description of assay [5]: G protein-coupled receptor (GPCR) small molecule agonists, calcium flux assay: HEK293 wild type cell line counter screen (AID 1920065). In outline:
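Tox21 10K compounds, 15 concentrations each in triplicate, pin-transferred in DMSO onto dye-loaded cells; kinetic read at 480/540 nm for 3 min, 1 s intervals.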

Assay [6] can be described thus: p53 small molecule agonists, cell-based qHTS assay with human liver microsomes (AID 1963577). The gist of the method:
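p53RE-bla reporter cells were pre-incubated 5 h at 37 C, then treated with compounds plus human liver microsomes (0.5 mg/mL final) and NADPH (0.5 mg/mL final) for 16 h at 37 C. Beta-lactamase activity was read by LiveBLAzer fluorescence after 2 h at room temperature.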

Assay [7] in a line: p53 small molecule agonists, cell-based qHTS assay with rat liver microsomes (AID 1963578). In outline: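 p53RE-bla cells were exposed to compounds together with rat liver microsomes (0.5 mg/mL final) and NADPH (0.5 mg/mL final) for 16 h at 37 C, then read by LiveBLAzer beta-lactamase fluorescence after 2 h at room temperature.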
Assay [8] can be described thus: p53 small molecule agonists, cell-based qHTS assay with human liver microsomes: qHTS cell viability counter screen (AID 1963579). Note: nearly all actives have a fitted effect of over 45% in size. Note: potency is the fitted concentration of half-maximal effect. In outline:
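p53RE-bla cells (4,000/well) were pre-incubated 5 h at 37 C, then given compounds in DMSO plus human liver microsomes (0.5 mg/mL final) and NADPH (0.5 mg/mL final) for 16 h at 37 C. Viability was read by CellTiter-Glo luminescence.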

The nature of assay [9]: p53 small molecule agonists, cell-based qHTS assay with rat liver microsomes: qHTS cell viability counter screen (AID 1963580). Note: nearly all actives have a fitted effect of over 45% in size. Note: potency is the fitted concentration of half-maximal effect. The gist of the method:
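After the beta-lactamase ratio was read, CellTiter-Glo was added to the same wells and luminescence measured at 30 min; cells had been treated 16 h at 37 C with compounds, rat liver microsomes and NADPH (0.5 mg/mL final each).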

Assay [10] in a line: p53 small molecule agonists, cell-based qHTS assay: qHTS cell viability counter screen (AID 1963581). Note: nearly all actives have a fitted effect of over 45% in size. Note: potency is the fitted concentration of half-maximal effect. The gist of the method:
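ATP content measured by luminescence in HCT-116 p53RE-bla cells treated 16 h at 37 C, same wells as the reporter screen.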

Assay [11] concerns the target 5-hydroxytryptamine receptor 2A (Homo sapiens) (UniProt P28223). In words: 5-hydroxytryptamine receptor 2A (HTR2A) small molecule antagonists, cell-based qHTS assay (AID 1963586). Note: nearly all actives have a fitted effect of over 45% in size. Note: potency is the fitted concentration of half-maximal effect. In outline: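 CHO cells stably expressing human HTR2A were plated for 18 h at 37 C, then loaded with calcium dye for 1 h. Compounds were preincubated 5 min at room temperature before DOI (4 nM solution) was added. Kinetic fluorescence was read for 3 min.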

The target is the same in assay [12]. Kind of assay: 5-hydroxytryptamine receptor 2A (HTR2A) small molecule agonists, cell-based qHTS assay (AID 1963587). Note: nearly all actives have a fitted effect of over 30% in size. Note: potency is the fitted concentration of half-maximal effect. The gist of the method:
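CHO cells stably expressing human HTR2A, plated 18 h, loaded with calcium dye 1 h at 37 C. Agonist mode: compounds added and intracellular calcium fluorescence recorded kinetically for 2 min at 1 sec intervals.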

Assay [13] has as its target Muscarinic acetylcholine receptor M1 (Homo sapiens) (UniProt P11229). In words: Cholinergic receptor muscarinic 1 (CHRM1) small molecule antagonists, cell-based qHTS assay (AID 1963588). Note: nearly all actives have a fitted effect of over 40% in size. Note: potency is the fitted concentration of half-maximal effect. In outline: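 Compounds were tested at 15 concentrations in three independent runs. Dye-loaded CHRM1-CHO cells were exposed 5 min at room temperature before stimulation by acetylcholine added at 50nM. Intracellular calcium was read kinetically on FDSS for 3 min.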

Assay [14] shares this target. Kind of assay: Cholinergic receptor muscarinic 1 (CHRM1) small molecule agonists, cell-based qHTS assay (AID 1963589). Note: nearly all actives have a fitted effect of over 35% in size. The gist of the method:
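Homogeneous fluorescence calcium flux, agonist mode. Human M1-expressing CHO cells; compound dosed at 15 concentrations, three independent runs; signal sampled every 1 sec.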

Assay [15] in a line: cAMP Responsive Elements (CRE) small molecule agonists, cell-based qHTS assay (AID 1963590). In outline: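 HEK 293T cells stably bearing CRE-bla were plated at 2,000 cells per well and rested 18 h. Compounds, positive controls or DMSO were added for 3 h at 37 C. LiveBLAzer B/G substrate was then loaded for 2 h at room temperature.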
A short description of assay [16]: cAMP Responsive Elements (CRE) small molecule antagonists, cell-based qHTS assay (AID 1963591; active = well fitted inhibition curve with a large enough effect in the signal ratio in the repeat runs, not every such curve was filed as active; the % refers to the signal ratio). In outline: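 First, CRE-bla HEK293T cells settled 18 h at 37 C. Next, compound and 0.25 uM final NKH477 were applied for 3 h. Last, LiveBLAzer B/G substrate was loaded for 2 h at room temperature.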
Assay [17] addresses Beta-2 adrenergic receptor (Homo sapiens) (UniProt P07550). Kind of assay: Adrenergic beta2 receptor (ADRB2) small molecule antagonists, cell-based qHTS assay (AID 1963592). Note: series mostly up to about 92 µM; nearly all actives have a fitted effect of over 50% in size. The gist of the method: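 Assay format: CHO-ADRB2 cells, 18-20hr seeding at 37C/5% CO2, then compound plus 1nM isoproterenol agonist mix for 0.5hr RT. Homogeneous time-resolved fluorescence cAMP detection after 1hr, expressed as 665/615 nm ratio.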

Assay [18] addresses D(2) dopamine receptor (Homo sapiens) (UniProt P14416). In words: Dopamine D2 receptor (DRD2) small molecule antagonists, cell-based qHTS assay (AID 1963595; active = well fitted inhibition curve with a large enough effect in the signal ratio in the repeat runs, with a control signal flat; the % refers to the signal ratio; note: potency is the fitted concentration of half-maximal effect). The gist of the method: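 HEK293 cells stably expressing DRD2, preincubated with 0.1 mM Ro20-1724 and compounds 10 min, were stimulated with 200 nM NKH477 plus 12 nM quinpirole for 30 min at room temperature; cAMP measured by HTRF (665/620 nm).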

Assay [19] shares this target. Kind of assay: Dopamine D2 receptor (DRD2) small molecule agonists, cell-based qHTS assay (AID 1963594). Note: nearly all actives have a fitted effect of over 35% in size. In outline:
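HEK293 cells stably expressing human DRD2, pre-treated with PDE inhibitor Ro20-1724 (0.1 mM final) and compound 10 min at room temperature, then stimulated with NKH477 (200nM […]) for 30 min. cAMP read by HTRF (665/620 nm).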

Potency data for eight compounds are collected here from PubChem BioAssay (Tox21).

“And” between values parts separate entries of the source, which are not always exact repeats. Identical values can stand only once. Records with an inconclusive call do not appear. Some structures have more than one record in an assay (separate samples or runs), and their calls can disagree. The source made the active and inactive calls. Unless noted, calls come from the whole dose curve.

Sequence of 5-hydroxytryptamine receptor 2A (Homo sapiens) (P28223 whole entry, looked up): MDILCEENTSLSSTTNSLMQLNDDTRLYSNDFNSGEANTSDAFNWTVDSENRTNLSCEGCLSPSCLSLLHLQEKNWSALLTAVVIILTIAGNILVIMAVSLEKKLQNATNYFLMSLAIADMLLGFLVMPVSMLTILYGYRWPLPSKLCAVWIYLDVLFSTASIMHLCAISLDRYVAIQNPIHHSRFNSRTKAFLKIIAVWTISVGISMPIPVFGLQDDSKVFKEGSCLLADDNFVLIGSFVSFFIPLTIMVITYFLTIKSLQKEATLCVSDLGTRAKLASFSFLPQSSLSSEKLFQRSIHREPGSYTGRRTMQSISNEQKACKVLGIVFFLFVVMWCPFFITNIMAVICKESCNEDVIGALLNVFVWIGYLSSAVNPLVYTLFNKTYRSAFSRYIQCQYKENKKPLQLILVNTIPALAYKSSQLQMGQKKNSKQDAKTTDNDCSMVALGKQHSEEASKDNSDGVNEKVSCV
Sequence of Muscarinic acetylcholine receptor M1 (Homo sapiens) (P11229 whole entry, looked up): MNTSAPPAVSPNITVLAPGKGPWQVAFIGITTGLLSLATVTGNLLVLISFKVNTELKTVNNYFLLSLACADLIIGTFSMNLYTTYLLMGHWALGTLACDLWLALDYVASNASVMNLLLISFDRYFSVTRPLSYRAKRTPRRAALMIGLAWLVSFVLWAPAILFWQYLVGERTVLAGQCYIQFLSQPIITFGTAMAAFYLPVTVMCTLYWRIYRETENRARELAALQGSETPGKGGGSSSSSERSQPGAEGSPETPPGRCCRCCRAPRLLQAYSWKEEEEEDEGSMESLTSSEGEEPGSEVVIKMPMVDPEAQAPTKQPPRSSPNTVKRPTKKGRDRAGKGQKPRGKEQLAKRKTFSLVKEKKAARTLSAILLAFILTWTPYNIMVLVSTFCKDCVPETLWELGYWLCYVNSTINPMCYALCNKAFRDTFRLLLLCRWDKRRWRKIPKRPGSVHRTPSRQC
Sequence of D(2) dopamine receptor (Homo sapiens) (P14416 whole entry, looked up): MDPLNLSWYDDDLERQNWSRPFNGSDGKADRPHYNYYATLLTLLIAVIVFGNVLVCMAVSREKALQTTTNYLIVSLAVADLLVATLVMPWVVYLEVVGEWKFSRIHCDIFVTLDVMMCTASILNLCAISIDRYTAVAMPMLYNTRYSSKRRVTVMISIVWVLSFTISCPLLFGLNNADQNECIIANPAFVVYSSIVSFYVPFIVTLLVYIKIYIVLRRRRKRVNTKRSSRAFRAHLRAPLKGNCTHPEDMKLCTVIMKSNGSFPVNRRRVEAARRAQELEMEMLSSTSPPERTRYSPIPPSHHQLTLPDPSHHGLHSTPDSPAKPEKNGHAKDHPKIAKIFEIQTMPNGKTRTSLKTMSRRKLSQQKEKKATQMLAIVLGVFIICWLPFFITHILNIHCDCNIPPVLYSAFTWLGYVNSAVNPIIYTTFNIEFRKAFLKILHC
Sequence of Beta-2 adrenergic receptor (Homo sapiens) (P07550 whole entry, looked up): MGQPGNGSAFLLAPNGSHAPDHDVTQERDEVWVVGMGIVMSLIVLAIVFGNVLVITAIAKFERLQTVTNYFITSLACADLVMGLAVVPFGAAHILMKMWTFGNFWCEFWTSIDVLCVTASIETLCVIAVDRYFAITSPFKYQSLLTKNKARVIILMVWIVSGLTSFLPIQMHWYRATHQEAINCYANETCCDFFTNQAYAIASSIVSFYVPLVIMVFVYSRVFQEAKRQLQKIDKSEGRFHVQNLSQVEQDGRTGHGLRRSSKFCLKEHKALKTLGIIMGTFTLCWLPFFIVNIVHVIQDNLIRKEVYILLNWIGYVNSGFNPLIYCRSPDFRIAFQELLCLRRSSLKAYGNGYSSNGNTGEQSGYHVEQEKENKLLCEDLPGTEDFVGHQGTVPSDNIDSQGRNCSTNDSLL

`Nc1ccc(C(=O)O)cc1`: the Potency result in assay [1], in [2], in assay [3], in [4], in assay [5] and in [6] was “inactive” each time. The Potency result in assay [7], in assay [8], in assay [9], in assay [10], in assay [11] and in assay [12] was “inactive” throughout. Also, the Potency entry in [13], in assay [14], in assay [15], in assay [16], in assay [17] and in assay [18] was “inactive” in each case.
In the case of `NC(=O)c1ncn([C@@H]2O[C@H](CO)[C@@H](O)[C@H]2O)n1`, the Potency entry in [1], in assay [2], in assay [3], in assay [4], in assay [5] and in assay [6] was “inactive” each time. Besides, the Potency entry in assay [7], in assay [8], in [9], in assay [10], in [15] and in assay [16] was “inactive” throughout. Further, the Potency entry in [17], in assay [19] and in assay [18] was “inactive” in each case.
Regarding `C[N+](C)(C)CCCCCC[N+](C)(C)C`, the Potency entry in assay [1], in assay [2], in assay [3], in assay [4], in [5] and in [6] was “inactive” throughout. Besides, the Potency result in [7], in assay [8], in [9], in assay [10], in assay [11] and in assay [12] was “inactive” in each case. The Potency result in assay [13], in assay [14], in assay [15], in assay [16], in assay [17] and in assay [19] was “inactive” in each case. For the same compound, the Potency entry in assay [18] was “inactive”.
Turning to `NC(N)=NC(N)=NCCc1ccccc1`, the Potency result in [1], in assay [2], in assay [3], in assay [4], in assay [5] and in assay [6] was “inactive” each time. In addition, the Potency result in [7], in [8], in [9], in assay [10], in assay [11] and in assay [12] was “inactive” each time. The Potency entry in [13], in [14], in assay [15], in assay [17], in assay [19] and in [18] was “inactive” throughout.
Take `c1ccc2cc3c(ccc4ccccc43)cc2c1`: the Potency result in assay [1], in assay [3], in [4], in assay [5], in assay [6] and in assay [7] was “inactive” in each case. In addition, the Potency result in assay [8], in assay [9], in assay [10], in assay [11], in [13] and in assay [15] was “inactive” throughout. In addition, the Potency result in [16], in assay [17], in [19] and in assay [18] was “inactive” throughout. Also, the Potency in assay [2] was 9.72 µM (active) and 9.69 µM (active).
For the compound `CC(C)OB(OC(C)C)OC(C)C`, the Potency entry in [1], in [2], in [3], in [4], in [5] and in assay [6] was “inactive” throughout. The Potency result in assay [7], in assay [8], in assay [9], in [10], in assay [11] and in assay [12] was “inactive” in each case. Also, the Potency entry in [14], in assay [16], in assay [17] and in assay [19] was “inactive” each time.
For `CCC(=O)OC/C=C/c1ccccc1`, the Potency entry in [1], in [2], in [3], in assay [4], in [5] and in [6] was “inactive” throughout. Also, the Potency result in assay [7], in [8], in assay [9], in [10], in [11] and in assay [12] was “inactive” in each case. Besides, the Potency result in [14], in assay [15], in [16], in assay [17] and in assay [18] was “inactive” each time.
As to `CCCCCCCCCCCCCCCC[N+](C)(C)Cc1ccccc1`, the Potency in assay [1] is 28.2 µM (active) and 24.8 µM (active) and 26.6 µM (active); in assay [8], 53 µM (active) and 33 µM (active) and inactive; in assay [9], 41.5 µM (active) and inactive; in assay [10], 37 µM (active); in assay [11] it was “inactive and 11.6 µM (active)”; in assay [12], 49.8 µM (active). Besides, the figures for the Potency in [13] and in [18] were 0.41 µM (active) and 55.5 µM (active), respectively. Also, the Potency entry in assay [2], in [3], in [4], in [5], in assay [6] and in assay [7] was “inactive” in each case. The Potency result in assay [14], in assay [17] and in assay [19] was “inactive” throughout.
